# Screens deposited in PubChem BioAssay by National Center for Advancing Translational Sciences (NCATS).
# FLuc inh: Photinus pyralis luciferase inhibition; P08659; purified P. pyralis luciferase, luminescence, biochemical; Potency, µM (doses to about 115 µM), most hits filed as inhibitors; 2.5% of 76,000 active; AID 1347043; further: on the % scale 0 is the no-effect control and ±100 the full control effect; nearly all actives have a fitted effect of over 65% in size
#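 Biochemical qHTS: compound (6-point titration) added to 10uM D-luciferin plus 10uM ATP in Tris acetate pH 7.5 buffer with Mg, Tween-20 and BSA, then purified enzyme at 10nM; light output imaged.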
# HEK293 tox: kills HEK 293 cells. HEK 293 viability, ATP luminescence (CellTiter-Glo), 48-72 h. Potency, µM (doses to about 115 µM), inactives show at the highest dose activity change, negative = cytotoxicity, most hits filed as inhibitors. 6.6% of 94,000 active. AID 1345083; further: on the % scale 0 is the no-effect control and ±100 the full control effect; nearly all actives have a fitted effect of over 60% in size
#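 HEK 293 cells at 250 cells/well were exposed to compounds by pintool transfer for 48 or 72 hr at 37 degree Celsius, 5% CO2. Viability was read as ATP-coupled luminescence with CellTiter-Glo after 10 min at room temperature.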
# NIH3T3 tox: kills NIH 3T3 cells; NIH 3T3 viability, CellTiter-Glo ATP luminescence, 48-72 h; Potency, µM (highest dose often 96.7 µM), without a hit: at the top dose activity change, negative = cytotoxicity, usual class: inhibitors; 4.3% of 94,000 active; further: on the % scale 0 is the no-effect control and ±100 the full control effect; nearly all actives have a fitted effect of over 55% in size
#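 Cells were seeded at 400 per well, treated with pin-transferred compound, and kept 48 or 72 hr at 37 °C before CellTiter-Glo addition and luminescence imaging of cellular ATP.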
# hNpr1 antagonist: human Npr1 receptor antagonism | P16066 | Potency, µM (top dose mostly 46.3 µM), for inactives: at the highest dose activity change, negative = inhibition, actives largely listed as inhibitors | 1.6% of 76,000 active | HEK293 hNpr1 GloSensor cGMP, ANP-stimulated luminescence; calls by dose curve; further: on the % scale 0 is the no-effect control and ±100 the full control effect; nearly all actives have a fitted effect of over 60% in size
# Target sequence (P16066 whole entry, looked up): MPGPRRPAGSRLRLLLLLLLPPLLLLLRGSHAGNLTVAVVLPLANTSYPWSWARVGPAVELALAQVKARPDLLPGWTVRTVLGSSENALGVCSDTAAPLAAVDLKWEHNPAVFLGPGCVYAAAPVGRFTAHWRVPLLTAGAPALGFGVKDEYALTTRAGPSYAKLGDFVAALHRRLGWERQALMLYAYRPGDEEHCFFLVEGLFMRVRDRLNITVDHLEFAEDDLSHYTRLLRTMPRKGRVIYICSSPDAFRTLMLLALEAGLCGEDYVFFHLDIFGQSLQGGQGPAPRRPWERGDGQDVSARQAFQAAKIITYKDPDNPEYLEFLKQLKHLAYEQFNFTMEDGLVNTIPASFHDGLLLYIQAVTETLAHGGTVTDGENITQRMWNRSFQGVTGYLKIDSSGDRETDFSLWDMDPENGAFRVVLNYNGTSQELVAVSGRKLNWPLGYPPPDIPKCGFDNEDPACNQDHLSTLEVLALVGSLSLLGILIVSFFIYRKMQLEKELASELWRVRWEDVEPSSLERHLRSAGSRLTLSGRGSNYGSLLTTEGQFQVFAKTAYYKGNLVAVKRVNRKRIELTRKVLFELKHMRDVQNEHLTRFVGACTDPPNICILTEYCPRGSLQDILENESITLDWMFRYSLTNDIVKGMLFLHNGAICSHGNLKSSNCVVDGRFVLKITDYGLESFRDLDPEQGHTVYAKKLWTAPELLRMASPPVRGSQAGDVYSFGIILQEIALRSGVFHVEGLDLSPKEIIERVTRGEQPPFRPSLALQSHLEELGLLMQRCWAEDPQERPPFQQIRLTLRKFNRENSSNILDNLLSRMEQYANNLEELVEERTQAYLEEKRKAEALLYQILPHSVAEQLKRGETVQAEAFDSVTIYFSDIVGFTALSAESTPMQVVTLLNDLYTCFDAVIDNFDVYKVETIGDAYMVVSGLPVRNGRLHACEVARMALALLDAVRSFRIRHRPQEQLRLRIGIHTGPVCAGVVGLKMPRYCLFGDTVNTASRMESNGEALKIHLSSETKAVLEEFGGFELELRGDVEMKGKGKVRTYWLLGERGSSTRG
#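 HEK293 cells stably expressing human Npr1 and cGMP GloSensor pGS-40F, loaded 2 h with 2% GloSensor reagent, given compound 30 min at room temperature. Luminescence read before and 20 min after 0.1 nM hNppA.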
# NPR1 antag cnf: confirmation of human Npr1 natriuretic peptide receptor antagonists; Potency, µM (top dose mostly 57.6 µM), without a hit: at the highest dose activity change, negative = inhibition, most hits filed as inhibitors; AID 1347044; 76% of 1,400 active; HEK293 hNpr1 cGMP GloSensor luminescence, ANP-stimulated; shares compounds with hNpr1 antagonist; calls by dose curve; further: nearly all actives have a fitted effect of over 70% in size
# NPR2 antag: selectivity test of Npr1 antagonists against human Npr2. shares compounds with hNpr1 antagonist. HEK293 hNpr2 GloSensor cGMP luminescence, CNP-stimulated. Potency, µM (series often up to 57.6 µM), for the others: at the top dose activity change, negative = inhibition, hits mostly inhibitors. 67% of 1,400 active. AID 1347046; calls by dose curve; further: nearly all actives have a fitted effect of over 70% in size
# FLuc inh counter: FLuc enzyme inhibition, Npr1 counter-screen; shares compounds with hNpr1 antagonist; purified FLuc enzyme, luminescence, Km substrate; Potency, µM (highest dose often 57.6 µM), inactives show at the highest dose activity change, negative = inhibition, hits mostly inhibitors; 0.7% of 1,400 active; AID 1347047; further: 0% is about no effect
# GloSensor ctrl: reduces cGMP signal in GloSensor control cells. shares compounds with hNpr1 antagonist. HEK293 GloSensor cGMP, SNP-stimulated, luminescence. 69% of 1,400 active. Potency, µM (highest dose often 57.6 µM), for the others: at the top dose activity change, negative = inhibition, usual class: inhibitors. AID 1347051; calls by dose curve; further: on the % scale 0 is the no-effect control and ±100 the full control effect; nearly all actives have a fitted effect of over 70% in size
# * marks the source's active call; other numbers are inactive results; i = inactive; ? = inconclusive; · = no result shown; [ ] = dose if it differs, or a comment. In the library only some 11% were active in any assay of this set; here they are far more common. Unless noted, the call rests on the fitted dose curve; in most records, active means well fitted curve in the direction sought with a large enough effect; inconclusive means small, poorly fitted or top-dose-only effect, or another doubt; inactive means no such curve, though single readings can be large; an effect the other way counts as inactive or inconclusive. Potency means the concentration at half of the fitted maximal effect.
SMILES,FLuc inh,HEK293 tox,NIH3T3 tox,hNpr1 antagonist,NPR1 antag cnf,NPR2 antag,FLuc inh counter,GloSensor ctrl
O=C(c1ccc2[nH]ccc2c1)N1CCCN(c2cc(-c3ccc(Br)cc3)[nH]n2)CC1,i,22.4µM*,31.6µM*,4.47µM*,24.3µM*,24.3µM*,-12.8%,19.3µM*
COc1cccc(NC(=O)Cc2c[nH]c3ncc(-c4cccnc4OC)cc23)c1,i,50.1µM*,28.2µM*,?,39.6µM*,?,-9.7%[86.2 µM],?
COCc1nc(-c2ccc(OC3CCN(C(=O)CCc4ccc(OC)cc4)C3)cc2)no1 (stereo unspecified),i,?,?,14.1µM*,27.3µM*,27.3µM*,-4.2%,?
CCN1c2cc(C(=O)Nc3ccc(F)cc3)ccc2C(=O)N2CCCC21 (stereo unspecified),i,?,-21.0%,0.0%,·,·,·,·
O=C(Nc1ccc(Oc2ccccc2)cc1)N[C@H]1CO[C@H]2[C@@H]1OC[C@@H]2n1nnnc1Oc1ccc(-n2ccnc2)cc1,i,39.8µM*,?,11.2µM*,21.7µM*,21.7µM*,-1.1%,17.2µM*
Cc1ccc(NC(=O)C2CCN(c3cc(C(F)(F)F)ncn3)CC2)cc1F,i,?,?,5.01µM*,6.85µM*,10.9µM*,5.5%,6.11µM*
Cc1ccc(NC(=O)CN2C(=O)NC3(CCCCC3)C2=O)c(C)c1,i,-4.3%,-14.3%,3.8%,·,·,·,·
CCCS(=O)(=O)N1CC(Oc2ccc(-c3noc(-c4cccnc4)n3)cc2)C1,i,?,?,14.1µM*,19.3µM*,17.2µM*,-19.3%,15.3µM*
Cn1c(CNC(=O)c2ccc3nccn3c2)nc2cc(C(F)(F)F)ccc21,i,?,?,11.2µM*,21.7µM*,19.3µM*,-9.6%,27.3µM*
N#Cc1ccc(CN2CCC3(CC2)CC(=O)c2ccccc2O3)cc1,i,?,?,28.2µM*,31.4µM*,35.3µM*,1.6%[86.2 µM],25µM*
Cc1nn(C)cc1C(C)NC(=O)CN1CCCc2nc(-c3ccccc3)ncc2C1=O (stereo unspecified),i,?,-25.2%,?,?,-28.6%,3.5%,-19.7%
COc1ccc(NC(=O)c2cc3n(n2)CC(c2ccc4c(c2)OCO4)OC3)cc1OC (stereo unspecified),i,?,-10.6%,-16.7%,·,·,·,·
Cc1ccc(CN2CCc3oc(C)c(C(=O)N(C)CC(=O)N4CCCC4)c3C2)cc1,i,?,-16.8%,-0.7%,·,·,·,·
CC(CCc1ccco1)NC(=O)CN1CCCc2nc(-c3ccccc3)ncc2C1=O (stereo unspecified),i,?,?,?,?,?,1.8%,?
CN(C)c1ccc(C(=O)N[C@H]2CO[C@H]3[C@@H]2OC[C@@H]3n2nnnc2Oc2cccc(N(C)C)c2)cc1,i,?,-27.9%,11.2µM*,13.7µM*,15.3µM*,-3.0%,12.2µM*
COCCC(=O)NCCC1CCN(C(=O)Nc2ccc(C)cc2)CC1,?,15.7%,i,2.9%,·,·,·,·
O=C1CC(c2ccccc2)N(C(=O)Nc2ccccc2)CCCCCN1 (stereo unspecified),i,-6.1%,-18.6%,-1.1%,·,·,·,·
CCc1ccc(NC(=O)c2cc3n(n2)CC(c2ccc(Cl)cc2)OC3)cc1 (stereo unspecified),i,?,?,11.2µM*,21.7µM*,?,-18.9%,?
COc1ccc(CNC2(Cc3cc(CN(C)Cc4ccccc4)on3)COC2)c(O)c1,i,-0.4%[172 µM],1.0%[138 µM],-3.0%[70.6 µM],·,·,·,·
CCOc1ccccc1C(=O)N1CCC(n2cc(-c3nc(-c4ccccc4)no3)nn2)CC1,i,39.8µM*,?,?,24.3µM*,?,-21.3%,?
